Reference: PubChem BioAssay

Assay: growth suppression of yeast trafficking mutant, preliminary HTS, modulators of trafficking downstream of Golgi apparatus project, 1536-format plate, OD 615 nm (AID 637)
Conditions: yeast transport mutant growth, absorbance 615 nm, 18 h; stronger effect = higher value; in the data active = inhibition above about 30%; inactive = the rest

inhibition, inactive:
COc1ccc(-c2cc(C(F)F)n3ncc(C(=O)NCC4CCCO4)c3n2)cc1 (stereo not drawn) 4.35%
Cn1c(SCC(=O)Nc2ccc3c(c2)oc2ccccc23)nnc1-c1ccccc1 5.9%
COC(=O)Nc1ccc(S(=O)(=O)N(C)CC(F)(F)C(F)F)cc1 1.8%
Cc1cccc(C2CC(c3ccc(Br)cc3)Nc3nc(N)nn32)c1 (stereo not drawn) 2.33%
Cc1cnc(C(=O)OCC(=O)Nc2ccc(Cl)cc2Cl)cn1 2.38%
CCOC(=O)C1CCN(C(=O)c2ccc(OC)cc2OC)CC1 6.13%
CN(Cc1ccccc1)Cc1c[nH]c2ccccc12 -1.5%
CCN(C(=O)COC(=O)c1cc(C)n(-c2ccc(F)cc2)c1C)C1CCS(=O)(=O)C1 (stereo not drawn) 1.61%
